Data from PubChem BioAssay AID1053118 (Broad Institute, 2014).
Measured potencies and affinities stand elsewhere. The source made the active and inactive calls.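 How the source made its calls: active means fitted half-maximal concentration for ATP signal loss at most twice the top valid dose; inconclusive means flat curve between -70 and -30%, or an invalid fit; inactive means flat within ±30%, wrong direction, or potency past limit.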

experiment: viability loss in HepG2 hepatoma cells – cell-based, cherry-picks, set 5, cytotoxicity control, dose response (AID 1053118); settings: ATP luminescence, 72 h; series mostly up to 26 µM

Compound | outcome
N#C[C@@H]1[C@H](c2ccccc2C2=CCCCC2)[C@@H](CO)N1S(=O)(=O)c1ccccc1 | inactive
COc1cccc(-c2ccc3c(c2)[C@H]2[C@H](CCN2S(=O)(=O)c2cccc(OC)c2)[C@H](CO)N3)c1 | inactive
COc1cccc(S(=O)(=O)N2CC[C@@H]3[C@H]2c2cc(-c4ccc(C#N)cc4)ccc2N[C@@H]3CO)c1 | inactive
OC(CNC1CCCc2ccccc21)COc1c(Cl)cccc1Cl (stereo not drawn) | inactive
COC(=O)C[C@@H]1CC[C@H]2[C@@H](COc3ccc(NC(=O)Cc4cccs4)cc3C(=O)N2C)O1 | inactive
C[C@@H]1CN([C@@H](C)CO)C(=O)c2cc(-c3ccncc3)cnc2O[C@@H]1CN(C)C(=O)Cc1cccnc1 | inactive
CN(C)c1ccc(-c2ccnc3c2CC(C)(C(=O)NCC2CC2)O3)cc1 (stereo not drawn) | inactive
O=C(CCNS(=O)(=O)c1cccc2nonc12)NC1CCCc2ccccc21 (stereo not drawn) | inactive
COCC(=O)Nc1ccc2c(c1)C(=O)N(C)[C@@H]1CC[C@H](CC(=O)NCc3ccccc3Cl)O[C@@H]1CO2 | inactive
CC(C)(C)[S@](=O)N1Cc2cc(C(=O)NCc3ccccc3F)nc(-c3cccc(-c4cncnc4)c3)c2[C@@H]1CCO | inactive
C[C@H](O)C#Cc1ccc2c(c1)O[C@H](CN(C)C)[C@@H](C)CN([C@@H](C)CO)S2(=O)=O | inactive
C[C@H]1CN([C@@H](C)CO)C(=O)c2cc(-c3ccccc3)cnc2O[C@H]1CN(C)C(=O)c1cccc(F)c1 | inactive
C[C@@H]1CN([C@@H](C)CO)C(=O)c2cccc(NC(=O)Nc3ccc(C(F)(F)F)cc3)c2O[C@H]1CN(C)C(=O)Nc1cccc2ccccc12 | inactive
